Among the data in PubChem BioAssay (NCI) are growth values, retold here.

Common to all, as to test: NCI-60 one-dose screen, 48 h (100 = growth as untreated, 0 = no growth, -100 = all killed)
For test [1], the system named is MOLT-4 leukemia. To be noted: 10 µM.
Test [2] relates to SR leukemia. Particulars: 10 µM.
Test [3] has as its system RPMI-8226 leukemia. To be noted: 10 µM.
Test [4] relates to OVCAR-8 ovarian. Particulars: 10 µM.
In test [5] the test system is OVCAR-5 ovarian. Particulars: 10 µM.
Test [6] concerns OVCAR-4 ovarian. To be noted: 10 µM.
Test [7] concerns SK-OV-3 ovarian. Particulars: 10 µM.
Test [8] relates to IGROV1 ovarian. To be noted: 10 µM.
Test [9] concerns OVCAR-3 ovarian. To be noted: 10 µM.
Test [10] concerns HS 578T breast. To be noted: 10 µM.
Test [11] deals with NCI/ADR-RES ovarian. To be noted: 10 µM.
Test [12] relates to T-47D breast. To be noted: 10 µM.
Test [13] concerns BT-549 breast. Particulars: 10 µM.
The test system of test [14] is MDA-MB-435 melanoma. Particulars: 10 µM.
The subject of test [15] is SW-620 colon. Particulars: 10 µM.
Test [16] relates to MCF7 breast. To be noted: 10 µM unless noted.
Test [17] relates to HCT-116 colon. To be noted: 10 µM.
Test [18] relates to HCC-2998 colon. Particulars: 10 µM.
Test [19] concerns KM12 colon. Particulars: 10 µM.

Structures are written as SMILES. Values joined by “and” are separate entries in the source; they are usually repeats but may differ in a detail not shown here. Identical values can stand only once. This is part of a sample that, as a whole, favours compounds with a hit. Of some 83,000 tested, about 20% had one in any assay.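 Results are percent growth after 48 hours of single-concentration exposure. 100 means growth as in untreated cells, lower positive values show inhibition; negative values down to -100 show cell death.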 Active and inactive are the calls of the source. How the source made its calls: active means growth percent below 10; inactive means the rest.

`O=[N+]([O-])/C=C\c1ccc2c(c1)OCO2`: the growth was 75.9% (inactive) in test [1]; 34.4% (inactive) in [2]; 10.2% (inactive) in [3]; 89.9% (inactive) in test [4]; 91.5% (inactive) in test [5]; 76.9% (inactive) in [6]. The growth in test [7] is 101% (inactive); in [8], 27.6% (inactive); in [9] it was 85.7% (inactive); in test [10], 87.4% (inactive); in test [11] it was 98.5% (inactive); in [12], 75.3% (inactive). Further, the growth in [13] is 91.7% (inactive); in [14], -14.8% (active); in [15], 43.2% (inactive); in test [16] it was -10.9% (active); in test [17] it was -20% (active); in [18], 52.6% (inactive). Moreover, in test [19], the growth was 38.3% (inactive).

With `CCOP(=O)(OCC)C(O)c1ccccc1Cl` (configuration not stated), the growth in test [1] is 97.8% (inactive); in [2], 93.2% (inactive); in test [4], 100% (inactive); in [5], 87.2% (inactive); in test [6], 106% (inactive); in test [7], 96.5% (inactive). Also, the growth in test [8] is 93.5% (inactive); in test [9], 99.5% (inactive); in [10], 106% (inactive); in test [11] it was 103% (inactive); in [12], 89.1% (inactive); in test [13], 109% (inactive). Also, the growth in [14] was 119% (inactive); in test [15], 99.2% (inactive); in test [16], 103% (inactive); in test [17], 98.8% (inactive); in [18], 102% (inactive); in [19], 103% (inactive).

Regarding `Oc1ccccc1-c1ccccc1`, the growth in test [1] is 90.1% (inactive) and 93.8% (inactive); in [2] it was 92% (inactive) and 87.9% (inactive); in test [4] it was 100% (inactive) and 98% (inactive); in test [5], 105% (inactive) and 109% (inactive); in [6], 108% (inactive) and 104% (inactive); in test [7], 92.2% (inactive) and 102% (inactive). In addition, the growth was 97.9% (inactive) and 107% (inactive) in test [8]; 103% (inactive) and 116% (inactive) in test [9]; 104% (inactive) and 120% (inactive) in test [10]; 99.9% (inactive) and 110% (inactive) in [11]; 94% (inactive) in test [12]; 111% (inactive) and 96.9% (inactive) in test [13]. Moreover, the growth in test [14] was 107% (inactive) and 111% (inactive); in test [15], 109% (inactive) and 103% (inactive); in [16], 98.1% (inactive) and 94.1% (inactive); in test [17], 109% (inactive) and 96.6% (inactive); in test [18], 92.7% (inactive); in test [19], 102% (inactive) and 109% (inactive).

Regarding `Cn1c(O)c(N=O)c(=O)n(C)c1=O`, the growth in test [1] was 101% (inactive) and 99.9% (inactive); in test [2], 103% (inactive) and 80% (inactive); in test [3], 110% (inactive) and 92% (inactive); in test [4] it was 99.6% (inactive) and 111% (inactive); in test [5], 116% (inactive) and 98.1% (inactive); in test [6] it was 116% (inactive) and 111% (inactive). Moreover, the growth is 108% (inactive) and 104% (inactive) in test [7]; 111% (inactive) and 114% (inactive) in test [8]; 101% (inactive) and 94.8% (inactive) in test [9]; 97.1% (inactive) and 98.9% (inactive) in [10]; 101% (inactive) and 102% (inactive) in test [11]; 101% (inactive) and 97% (inactive) in test [12]. Moreover, the growth is 113% (inactive) and 93.3% (inactive) in [14]; 97% (inactive) and 98.9% (inactive) in [15]; 104% (inactive) and 97.2% (inactive) in test [16]; 113% (inactive) and 97.3% (inactive) in [17]; 107% (inactive) in test [18]; 102% (inactive) and 98.6% (inactive) in test [19].

Take `CC(=O)[O][Hg][c]1c(C)c(C)cc(C)c1C`: the growth was -5.69% (active) in test [1]; -27.6% (active) in test [2]; 15.3% (inactive) in [4]; -9.8% (active) in [5]; -93.2% (active) in test [6]; 97.5% (inactive) in test [7]. The growth in test [8] was -73.2% (active); in test [9] it was -93.6% (active); in [10] it was -1.53% (active); in test [11], 78.1% (inactive); in test [12], -27.8% (active); in [13], -70.4% (active). For the same compound, the growth is -91.4% (active) in test [14]; -93.5% (active) in [15]; -6.63% (active) in test [16]; -98.8% (active) in test [17]; 12.5% (inactive) in [18]; 50.5% (inactive) in test [19].

With `COC12C(COC(N)=O)C3=C(C(=O)C(C)=C(N)C3=O)N1CC1C2N1C` (configuration not stated), the growth in test [1] is 7.02% (active); in test [2], 4.38% (active); in test [3] it was 51.7% (inactive); in [5] it was 67.5% (inactive); in test [6], 70.5% (inactive); in test [7], 54.7% (inactive). For the same compound, the growth in test [8] was 24.4% (inactive); in test [9] it was 79.2% (inactive); in [10], 67.1% (inactive); in test [11] it was 66.9% (inactive); in test [12], 52.8% (inactive); in test [13], 60% (inactive). The growth is 68.6% (inactive) in test [14]; 36.8% (inactive) in test [15]; 27.5% (inactive) in test [16]; 44.3% (inactive) in [17]; -4.28% (active) in test [18]; 64.2% (inactive) in [19].

Consider `COc1cc(/C=C(/C)[N+](=O)[O-])ccc1O`, for which the growth was -3.07% (active) and 1.18% (active) in test [1]; -14.7% (active) and -4.36% (active) in [2]; -21.5% (active) in test [3]; 37.5% (inactive) and 27.1% (inactive) in [4]; 83.5% (inactive) and 60.3% (inactive) in [5]; 50.6% (inactive) in test [6]. For the same compound, the growth is 92.5% (inactive) and 90.2% (inactive) in test [7]; 26.4% (inactive) and 21.3% (inactive) in test [8]; -76.2% (active) and -89.3% (active) in test [9]; 48.5% (inactive) and -8.96% (active) in [10]; 62.4% (inactive) and -17.5% (active) in test [11]; -22.6% (active) and -40.3% (active) in [12]. The growth in [14] was 6.19% (active); in test [15], -68% (active) and -56.1% (active); in test [16] it was 9.25% (active) and 1.76% (active); in test [17] it was -56% (active) and -35.4% (active); in [18], 30.3% (inactive) and 87.3% (inactive); in test [19] it was 59.9% (inactive) and 41.9% (inactive).
